NPR1 antag: Natriuretic polypeptide receptor (hNpr1) antagonism - Primary qHTS. Atrial natriuretic peptide receptor 1 (Homo sapiens), P16066. HEK293 hNpr1 GloSensor cGMP, ANP-stimulated luminescence. Potency, µM (series often up to 46.3 µM), usual class: inhibitors. 76,000 compounds, 1.6% hits; calls by dose curve; further: nearly all actives have a fitted effect of over 60% in size
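HEK293 cells stably expressing human Npr1 and cGMP GloSensor pGS-40F, loaded 2 h with 2% GloSensor reagent, given compound 30 min at room temperature. Luminescence read before and 20 min after 0.1 nM hNppA.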
Luciferase inh: Firefly luciferase inhibition profiling of diverse chemical library using quantitative high-throughput screening | Luciferin 4-monooxygenase (Photinus pyralis), P08659 | purified P. pyralis luciferase, luminescence, biochemical | Potency, µM (doses to about 115 µM), most hits filed as inhibitors | 76,000 compounds, 2.5% hits | AID 1347043, 2019; further: nearly all actives have a fitted effect of over 65% in size
Target sequence (P08659 whole entry, looked up): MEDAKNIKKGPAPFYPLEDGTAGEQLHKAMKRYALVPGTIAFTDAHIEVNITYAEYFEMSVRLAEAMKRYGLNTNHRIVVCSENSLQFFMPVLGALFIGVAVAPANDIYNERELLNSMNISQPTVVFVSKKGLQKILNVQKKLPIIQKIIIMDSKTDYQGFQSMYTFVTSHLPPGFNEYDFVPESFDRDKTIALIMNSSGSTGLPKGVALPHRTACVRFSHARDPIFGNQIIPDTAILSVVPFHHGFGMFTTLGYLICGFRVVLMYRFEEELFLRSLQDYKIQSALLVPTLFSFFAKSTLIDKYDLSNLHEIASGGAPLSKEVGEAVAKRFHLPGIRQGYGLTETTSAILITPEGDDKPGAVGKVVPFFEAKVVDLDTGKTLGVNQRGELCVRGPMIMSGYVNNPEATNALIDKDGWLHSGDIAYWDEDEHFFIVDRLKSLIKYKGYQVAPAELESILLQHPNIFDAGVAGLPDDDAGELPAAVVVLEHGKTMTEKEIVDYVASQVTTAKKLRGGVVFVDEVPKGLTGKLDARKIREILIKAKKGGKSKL
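Purified P. pyralis luciferase (10nM final) in 50mM Tris acetate pH 7.5, 10mM Mg acetate, 0.01% Tween-20, 0.05% BSA with 10uM D-luciferin and 10uM ATP. Compounds titrated qHTS. Luminescence imaged on CCD.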
HEK293 viab: GF-AFC viability counterscreen for inhibitors of alpha-synuclein gene (SNCA) expression. Potency, µM (titrated, usually from 57.1 µM), usual class: cytotoxic. 150,000 compounds, 0.12% hits. AID 1671193, 2021. HEK-293-SNCA-luc viability, GF-AFC fluorescence, 24 h; further: nearly all actives have a fitted effect of over 30% in size
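HEK-293-SNCA-luc cells (1500/well) plated 24 h, then exposed 24 h to a dilution series; GF-AFC added 30 min at 37C, fluorescence 405/540 nm; normalised to medium-only and DMSO wells, Hill fit.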
SNCA expr inhib: Primary qHTS assay for inhibitors of alpha-synuclein gene (SNCA) expression; 140,000 compounds, 0.17% hits; Potency, µM (top dose mostly 57.2 µM), most hits filed as inhibitors; HEK-293 SNCA-luciferase knock-in, luminescence, 24 h; further: nearly all actives have a fitted effect of over 45% in size
HEK293 tox: Cytotoxic Profiling in HEK 293 Cell Line of Diverse Libraries Using Quantitative High-Throughput Screening | HEK 293 viability, ATP luminescence (CellTiter-Glo), 48-72 h | AID 1345083, 2018 | Potency, µM (titrated, usually from 115 µM), actives largely listed as inhibitors | 94,000 compounds, 6.6% hits; further: nearly all actives have a fitted effect of over 60% in size
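ATP-coupled CellTiter-Glo luminescence served as viability read-out, recorded 10 min after reagent addition at room temperature. HEK 293 cells, 250 cells/well, had been incubated with pintool-transferred compound for 48 or 72 hr at 37 degree Celsius.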
3T3 cytotox: Cytotoxic Profiling in NIH 3T3 Cell Line of Diverse Libraries Using Quantitative High-Throughput Screening | 94,000 compounds, 4.3% hits | NIH 3T3 viability, CellTiter-Glo ATP luminescence, 48-72 h | Potency, µM (top dose mostly 96.7 µM), most hits filed as inhibitors | AID 1345082, 2018; further: nearly all actives have a fitted effect of over 55% in size
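Luminescent ATP readout (CellTiter-Glo, 10 min RT) after 48 or 72 hr compound exposure of NIH 3T3 cells seeded at 400 cells/well in 1536-well format; quantitative HTS.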
Each line names hits and unclear results; the compound was inactive in the other large screens. In the library only some 7.4% were active in any assay of this set; here they are far more common. Unless noted, the call rests on the fitted dose curve; in most records, active means well fitted curve in the direction sought with a large enough effect; inconclusive means small, poorly fitted or top-dose-only effect, or another doubt; inactive means no such curve, though single readings can be large; an effect the other way counts as inactive or inconclusive.

CCN1C(=O)C2(CCN(S(=O)(=O)Cc3ccccc3)CC2)c2ccccc21	none
CC1(C)Cc2c(cnn2-c2ccc(F)cc2)C(NC(=O)c2cc(C3CC3)[nH]n2)C1 (stereo unspecified)	HEK293 tox 79.4µM, 3T3 cytotox inconclusive
Cc1cccc2c(C3CCN(S(=O)(=O)c4cc(F)c(F)cc4Cl)CC3)c[nH]c12	HEK293 tox inconclusive, 3T3 cytotox 32µM
CN(Cc1ccc(C2CC(=O)Nc3n[nH]c(C4CCC4)c32)o1)S(C)(=O)=O (stereo unspecified)	none
C[S+](=O)([O-])c1ccc(-c2nnc3ccc(C(=O)NCc4ccccn4)cn23)cc1	none (no result: NPR1 antag, Luciferase inh)
COCCNC(=O)C[C@@H]1C[C@H]2O[C@H](CN)[C@@H](O)[C@H]2O1	none
CN(C)c1ccc(-c2nnc([C@H]3CCN(C(=O)c4ccccn4)C3)o2)cc1	Luciferase inh 20µM, HEK293 tox inconclusive
CC(C)(C)c1coc([C@@H]2COCCN2C2CCCCC2)n1	none
O=C(c1ccoc1)N1CC(Oc2cccc(-c3nc(-c4ccccc4)no3)c2)C1	Luciferase inh inconclusive, HEK293 tox inconclusive, 3T3 cytotox inconclusive
c1cc(-c2ccnc3nc(CCC4CCCC4)nn23)ccn1	3T3 cytotox 35.5µM
CN(Cc1ccc(F)cc1)c1ccc2ncc(Nc3ccc4c(c3)OCO4)n2n1	NPR1 antag inconclusive, SNCA expr inhib inconclusive, HEK293 tox 63µM, 3T3 cytotox 28µM
CCCCOc1c(CNC(C)c2ncccc2C)cccc1OC (stereo unspecified)	HEK293 tox 39.8µM, 3T3 cytotox 28.2µM
O=C1CCCCN1CC(=O)N1CCCC(CCc2ccc(F)cc2F)C1 (stereo unspecified)	none
Cc1nn2c(c1-c1ccccc1[S+](C)(=O)[O-])N(Cc1ccccc1)CCC2	HEK293 tox inconclusive, 3T3 cytotox 10µM
Cc1ccc(CN2CCc3nc(C4CC4)nc(-c4ccc(O)cc4)c3CC2)cc1	HEK293 tox inconclusive, 3T3 cytotox inconclusive
O=C1CO[C@H]2CN(c3nccc(C(F)(F)F)n3)C[C@H]2N1Cc1ccc(F)cc1	HEK293 tox 100µM, 3T3 cytotox inconclusive
O=C(C1CCCC1)N1CCC(C(=O)N2CCC(c3nc4ncccc4[nH]3)CC2)CC1	none (no result: NPR1 antag, Luciferase inh)
O=C(Nc1ccc(Cl)cc1)NC1CCN(Cc2cccc(-c3cccs3)c2)CC1	SNCA expr inhib inconclusive, HEK293 tox 20µM, 3T3 cytotox 13µM (no result: NPR1 antag, Luciferase inh)
CCc1nc2c(c(-c3ccc(O)cc3)n1)CN(C(=O)Cc1ccc(F)cc1)CC2	3T3 cytotox inconclusive (no result: NPR1 antag, Luciferase inh)
COc1cccc(CN2Cc3nc(-c4cc(Cl)ccc4OC)ccc3OCC2=O)c1	HEK293 tox 100µM, 3T3 cytotox inconclusive
O=C(NCCc1ccccc1F)C1CCCN(c2ccnc3ccnn23)C1 (stereo unspecified)	HEK293 tox inconclusive (no result: NPR1 antag, Luciferase inh)
COc1ccccc1CNC[C@H]1Cn2cc(-c3ccccc3OC)nc2CO1	HEK293 tox 112µM, 3T3 cytotox 79.4µM
CCN1c2cc(C(=O)Nc3ccc(OC)c(OC)c3)ccc2C(=O)N2CCCCC21 (stereo unspecified)	HEK293 tox inconclusive, 3T3 cytotox inconclusive
COCc1ccc2c(c1)c(OC(C)(C)C(=O)NCCCn1ccnc1)nn2Cc1ccccc1	3T3 cytotox 22µM
Cc1oc(-c2ccc(OC(C)C)cc2)nc1Cn1ccn2nc3c(c2c1=O)CCCC3	HEK293 tox 8.91µM, 3T3 cytotox inconclusive
Cc1ccc(-c2cc3c(ccn3C(C)C)c(C(=O)NCc3c(C)cc(C)[nH]c3=O)n2)cn1	Luciferase inh inconclusive, HEK293 tox inconclusive, 3T3 cytotox 79.4µM
O=C(c1cccc(O)c1)N1CCCC(CCc2cccc(C(F)(F)F)c2)C1 (stereo unspecified)	HEK293 tox 40µM, 3T3 cytotox inconclusive
COc1ccccc1-c1cccc(CN2CCC(NC(=O)Nc3ccc(C)c(F)c3)CC2)c1	HEK293 tox 10µM, 3T3 cytotox 20µM (no result: NPR1 antag, Luciferase inh)
Cc1cccc(-c2nc3ccc(C(=O)NC(C)C)cc3o2)n1	SNCA expr inhib inconclusive, HEK293 tox inconclusive, 3T3 cytotox inconclusive (no result: NPR1 antag, Luciferase inh)
CN1C(=O)CCC2(CNC(=O)c3cccc4nccnc34)CCCC=C12 (stereo unspecified)	HEK293 tox 79µM, 3T3 cytotox inconclusive
C=CCOc1c(OC)ccc2c1CN(CC1CC1)C(=O)CCN2CC(O)COc1ccc(OC)cc1 (stereo unspecified)	HEK293 tox 40µM, 3T3 cytotox inconclusive (no result: NPR1 antag, Luciferase inh, HEK293 viab, SNCA expr inhib)
O=C(NC1CCCc2c1[nH]c1ccc(F)cc21)c1n[nH]c2c1CCC2 (stereo unspecified)	HEK293 tox 35µM, 3T3 cytotox 35µM
Cc1nnc(-c2cc(-c3cccc(F)c3)ccn2)n1Cc1ccccc1	HEK293 tox 89µM, 3T3 cytotox inconclusive
COCCCNC(=O)CNC(=O)c1cccc(-c2ccc(SC)cc2)c1	HEK293 tox inconclusive, 3T3 cytotox inconclusive (no result: NPR1 antag, Luciferase inh)
COc1ccc2cc(C(=O)N3CCC(Cc4ccc(C(=O)NC5CC5)cc4)CC3)[nH]c2c1	NPR1 antag inconclusive, HEK293 tox 35.5µM, 3T3 cytotox 28.2µM
COCCNC(=O)C1CCN(c2nccc(Nc3ccccc3Cl)n2)CC1	HEK293 tox inconclusive, 3T3 cytotox inconclusive (no result: NPR1 antag, Luciferase inh)
CC(C)C[C@@H]1N[C@H](C(=O)O)Cc2cn(Cc3ccncc3)c3cccc1c23	none
CC(=O)Nc1cccc(-c2ccnc(-c3nnc(C)n3Cc3ccccc3)c2)c1	Luciferase inh 50µM, HEK293 tox inconclusive, 3T3 cytotox inconclusive
Cc1ncsc1C(=O)N1CCCC(CCc2ccc(F)cc2F)C1 (stereo unspecified)	HEK293 tox 89µM, 3T3 cytotox inconclusive
Cc1ccsc1CN1CCC2(CCC2N2CCOCC2)CC1 (stereo unspecified)	none (no result: NPR1 antag, Luciferase inh)

Source: PubChem BioAssay (National Center for Advancing Translational Sciences (NCATS))
